“And” between values parts separate entries of the source, which are not always exact repeats. Equal entries are not always repeated.

For assay [1], the target named is Glycogen synthase kinase-3 beta (Homo sapiens) (UniProt P49841). The note with it: at 1 µM.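 Also: reported values are mean percent inhibition of GSK3B.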
Assay [2] concerns the target Homeodomain-interacting protein kinase 1 (Homo sapiens) (UniProt Q86Z02). The note with it: at 0.1 µM.
Assay [3] has the same target. The note with it: at 1 µM.
Assay [4] deals with T1, Homeodomain-interacting protein kinase 4 (Homo sapiens) (UniProt Q8NE63).
T1 sequence (whole entry): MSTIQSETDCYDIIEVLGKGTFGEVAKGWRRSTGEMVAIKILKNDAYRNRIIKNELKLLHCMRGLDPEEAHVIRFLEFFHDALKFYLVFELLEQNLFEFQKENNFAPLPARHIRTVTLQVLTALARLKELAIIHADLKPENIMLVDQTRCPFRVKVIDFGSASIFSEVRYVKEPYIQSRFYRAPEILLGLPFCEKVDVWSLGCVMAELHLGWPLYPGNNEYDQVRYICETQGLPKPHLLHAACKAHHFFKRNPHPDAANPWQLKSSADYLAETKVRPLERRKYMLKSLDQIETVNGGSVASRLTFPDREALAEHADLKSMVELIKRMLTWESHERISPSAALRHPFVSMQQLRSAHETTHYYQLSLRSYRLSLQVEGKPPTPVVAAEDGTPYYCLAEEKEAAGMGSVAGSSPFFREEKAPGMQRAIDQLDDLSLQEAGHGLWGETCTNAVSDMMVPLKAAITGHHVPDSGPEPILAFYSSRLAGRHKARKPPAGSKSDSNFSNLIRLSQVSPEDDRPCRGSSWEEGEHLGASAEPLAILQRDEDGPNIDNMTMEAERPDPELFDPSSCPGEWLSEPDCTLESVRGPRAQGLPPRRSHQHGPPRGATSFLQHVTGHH
The note with it: at 0.1 µM.

Assay [5] deals with T1, Homeodomain-interacting protein kinase 4 (Homo sapiens). Particulars: at 1 µM.
Assay [6] deals with Mitogen-activated protein kinase 9 (Homo sapiens) (UniProt P45984). Particulars: at 0.1 µM.
Mitogen-activated protein kinase 9 (Homo sapiens), sequence (P45984 whole entry, looked up): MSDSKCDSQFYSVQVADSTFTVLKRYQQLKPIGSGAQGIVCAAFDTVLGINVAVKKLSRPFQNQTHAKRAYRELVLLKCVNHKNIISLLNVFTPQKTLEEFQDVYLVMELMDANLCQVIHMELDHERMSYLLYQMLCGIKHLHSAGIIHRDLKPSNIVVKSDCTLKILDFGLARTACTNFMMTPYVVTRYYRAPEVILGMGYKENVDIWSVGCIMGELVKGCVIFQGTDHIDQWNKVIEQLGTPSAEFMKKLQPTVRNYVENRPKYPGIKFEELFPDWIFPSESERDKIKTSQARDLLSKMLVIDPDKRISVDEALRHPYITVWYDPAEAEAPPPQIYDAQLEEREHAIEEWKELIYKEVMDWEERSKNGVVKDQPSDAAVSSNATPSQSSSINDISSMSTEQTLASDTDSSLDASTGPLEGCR
For assay [7] the target is unchanged. Particulars: at 1 µM.
Assay [8] concerns the target Mitogen-activated protein kinase 1 (Homo sapiens) (UniProt P28482). The note with it: at 0.1 µM.
Assay [9] has the same target. Particulars: at 1 µM.
The target in assay [10] is Mitogen-activated protein kinase 3 (Homo sapiens) (UniProt P27361). Particulars: at 0.1 µM.
Mitogen-activated protein kinase 3 (Homo sapiens), sequence (P27361 whole entry): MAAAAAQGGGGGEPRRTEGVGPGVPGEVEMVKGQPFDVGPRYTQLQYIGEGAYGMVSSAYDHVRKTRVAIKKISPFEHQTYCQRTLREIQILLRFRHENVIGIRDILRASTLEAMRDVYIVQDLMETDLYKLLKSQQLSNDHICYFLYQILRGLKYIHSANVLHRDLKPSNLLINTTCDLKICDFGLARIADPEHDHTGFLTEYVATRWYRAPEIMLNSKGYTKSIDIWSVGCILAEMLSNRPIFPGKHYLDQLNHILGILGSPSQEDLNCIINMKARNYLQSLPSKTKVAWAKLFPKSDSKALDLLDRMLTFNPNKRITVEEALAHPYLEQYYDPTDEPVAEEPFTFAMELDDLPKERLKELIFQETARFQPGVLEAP
Assay [11] shares this target. Particulars: at 1 µM.
Assay [12] concerns the target SRSF protein kinase 3 (Homo sapiens) (UniProt Q9UPE1). The note with it: at 0.1 µM.
Assay [13] shares this target. The note with it: at 1 µM.
Assay [14] has as its target Mitogen-activated protein kinase 14 (Homo sapiens) (UniProt Q16539). Particulars: at 0.1 µM.
For assay [15] the target is unchanged. The note with it: at 1 µM.
The target of assay [16] is Mitogen-activated protein kinase 11 (Homo sapiens) (UniProt Q15759). The note with it: at 0.1 µM.
Mitogen-activated protein kinase 11 (Homo sapiens), sequence (Q15759 whole entry): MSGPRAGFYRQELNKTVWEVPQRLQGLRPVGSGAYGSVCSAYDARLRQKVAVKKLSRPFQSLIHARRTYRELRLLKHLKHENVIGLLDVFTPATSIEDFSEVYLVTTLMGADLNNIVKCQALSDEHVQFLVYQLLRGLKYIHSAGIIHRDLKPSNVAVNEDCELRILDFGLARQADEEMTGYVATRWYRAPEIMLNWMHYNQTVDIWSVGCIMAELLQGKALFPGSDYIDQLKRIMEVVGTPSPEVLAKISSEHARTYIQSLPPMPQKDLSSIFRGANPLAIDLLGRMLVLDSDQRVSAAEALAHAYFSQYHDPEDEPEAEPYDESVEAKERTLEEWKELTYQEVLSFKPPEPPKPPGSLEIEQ
The target is the same in assay [17]. The note with it: at 1 µM.
Assay [18] deals with T2, Mitogen-activated protein kinase 13 (Homo sapiens) (UniProt O15264).
T2 sequence (whole entry): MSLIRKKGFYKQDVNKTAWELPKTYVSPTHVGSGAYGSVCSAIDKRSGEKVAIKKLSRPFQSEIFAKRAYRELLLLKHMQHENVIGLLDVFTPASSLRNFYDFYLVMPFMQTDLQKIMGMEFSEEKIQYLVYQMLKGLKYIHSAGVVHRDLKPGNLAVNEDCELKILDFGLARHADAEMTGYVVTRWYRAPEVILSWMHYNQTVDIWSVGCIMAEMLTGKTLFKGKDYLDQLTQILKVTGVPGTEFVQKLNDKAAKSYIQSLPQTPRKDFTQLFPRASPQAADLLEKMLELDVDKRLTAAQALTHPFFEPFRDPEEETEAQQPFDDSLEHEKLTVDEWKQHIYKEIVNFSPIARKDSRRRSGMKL
Particulars: at 0.1 µM.

Assay [19] has as its target T2, Mitogen-activated protein kinase 13 (Homo sapiens). Particulars: at 1 µM.
The target in assay [20] is T3, Mitogen-activated protein kinase 12 (Homo sapiens) (UniProt P53778).
T3 sequence (whole entry): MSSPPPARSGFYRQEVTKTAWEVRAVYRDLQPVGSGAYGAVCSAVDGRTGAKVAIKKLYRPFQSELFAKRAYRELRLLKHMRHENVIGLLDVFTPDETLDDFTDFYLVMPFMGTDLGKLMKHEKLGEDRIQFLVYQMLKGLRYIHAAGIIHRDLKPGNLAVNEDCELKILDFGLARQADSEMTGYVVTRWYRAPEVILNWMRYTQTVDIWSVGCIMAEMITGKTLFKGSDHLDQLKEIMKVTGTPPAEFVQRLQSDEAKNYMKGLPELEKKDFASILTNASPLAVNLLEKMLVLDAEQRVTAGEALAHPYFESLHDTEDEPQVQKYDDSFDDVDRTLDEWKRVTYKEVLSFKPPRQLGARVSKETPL
Particulars: at 0.1 µM.

Mitogen-activated protein kinase 1 (Homo sapiens), sequence (P28482 whole entry): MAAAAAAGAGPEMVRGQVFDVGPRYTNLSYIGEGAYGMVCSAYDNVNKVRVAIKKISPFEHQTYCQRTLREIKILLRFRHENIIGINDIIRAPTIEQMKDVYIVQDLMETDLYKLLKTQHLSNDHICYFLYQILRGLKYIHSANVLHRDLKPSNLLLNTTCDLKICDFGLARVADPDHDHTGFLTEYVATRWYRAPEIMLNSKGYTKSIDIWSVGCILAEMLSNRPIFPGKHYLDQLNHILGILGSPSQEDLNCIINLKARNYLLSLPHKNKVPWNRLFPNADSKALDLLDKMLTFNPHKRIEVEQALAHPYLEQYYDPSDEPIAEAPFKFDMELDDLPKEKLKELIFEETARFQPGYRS
Mitogen-activated protein kinase 14 (Homo sapiens), sequence (Q16539 whole entry): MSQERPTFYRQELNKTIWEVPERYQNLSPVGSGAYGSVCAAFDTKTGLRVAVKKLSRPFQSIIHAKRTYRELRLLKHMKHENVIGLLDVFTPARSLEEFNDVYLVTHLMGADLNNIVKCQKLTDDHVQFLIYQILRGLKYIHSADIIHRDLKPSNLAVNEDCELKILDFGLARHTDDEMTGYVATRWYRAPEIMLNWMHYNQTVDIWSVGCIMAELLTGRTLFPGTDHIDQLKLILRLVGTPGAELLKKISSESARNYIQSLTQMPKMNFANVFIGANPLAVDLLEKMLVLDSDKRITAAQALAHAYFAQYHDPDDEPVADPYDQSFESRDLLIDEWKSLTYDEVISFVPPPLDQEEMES
Homeodomain-interacting protein kinase 1 (Homo sapiens), sequence (Q86Z02 whole entry, looked up): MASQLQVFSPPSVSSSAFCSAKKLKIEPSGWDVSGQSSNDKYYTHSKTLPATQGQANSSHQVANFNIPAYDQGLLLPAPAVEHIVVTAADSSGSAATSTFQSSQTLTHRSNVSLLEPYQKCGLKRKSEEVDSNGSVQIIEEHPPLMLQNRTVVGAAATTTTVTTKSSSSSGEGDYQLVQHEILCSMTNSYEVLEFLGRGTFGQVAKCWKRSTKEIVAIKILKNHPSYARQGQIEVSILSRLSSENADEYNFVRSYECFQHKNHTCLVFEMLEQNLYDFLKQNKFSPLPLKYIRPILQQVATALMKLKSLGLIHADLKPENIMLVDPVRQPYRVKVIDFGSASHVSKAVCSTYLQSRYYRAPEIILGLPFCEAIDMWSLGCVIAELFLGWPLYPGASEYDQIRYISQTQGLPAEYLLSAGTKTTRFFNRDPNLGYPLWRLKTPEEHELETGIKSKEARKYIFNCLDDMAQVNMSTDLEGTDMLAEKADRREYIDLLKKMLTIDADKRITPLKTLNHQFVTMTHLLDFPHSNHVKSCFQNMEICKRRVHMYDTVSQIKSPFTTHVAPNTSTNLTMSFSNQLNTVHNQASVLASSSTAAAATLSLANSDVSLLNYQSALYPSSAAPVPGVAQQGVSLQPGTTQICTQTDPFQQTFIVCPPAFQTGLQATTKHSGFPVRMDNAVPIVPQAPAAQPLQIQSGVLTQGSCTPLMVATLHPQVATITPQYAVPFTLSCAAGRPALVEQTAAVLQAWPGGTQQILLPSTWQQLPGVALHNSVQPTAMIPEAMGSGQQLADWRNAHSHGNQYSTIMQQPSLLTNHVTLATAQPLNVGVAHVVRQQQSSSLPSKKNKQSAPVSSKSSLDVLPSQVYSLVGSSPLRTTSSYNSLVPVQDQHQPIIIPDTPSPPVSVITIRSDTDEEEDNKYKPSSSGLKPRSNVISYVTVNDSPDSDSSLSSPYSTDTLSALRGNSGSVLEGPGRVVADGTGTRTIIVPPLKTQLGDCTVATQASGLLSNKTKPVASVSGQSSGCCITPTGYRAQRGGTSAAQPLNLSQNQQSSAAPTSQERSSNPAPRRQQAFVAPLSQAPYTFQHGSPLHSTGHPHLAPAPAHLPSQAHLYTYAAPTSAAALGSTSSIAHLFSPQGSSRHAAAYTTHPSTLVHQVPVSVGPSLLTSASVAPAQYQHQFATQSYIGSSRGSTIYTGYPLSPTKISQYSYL
Glycogen synthase kinase-3 beta (Homo sapiens), sequence (P49841 whole entry, looked up): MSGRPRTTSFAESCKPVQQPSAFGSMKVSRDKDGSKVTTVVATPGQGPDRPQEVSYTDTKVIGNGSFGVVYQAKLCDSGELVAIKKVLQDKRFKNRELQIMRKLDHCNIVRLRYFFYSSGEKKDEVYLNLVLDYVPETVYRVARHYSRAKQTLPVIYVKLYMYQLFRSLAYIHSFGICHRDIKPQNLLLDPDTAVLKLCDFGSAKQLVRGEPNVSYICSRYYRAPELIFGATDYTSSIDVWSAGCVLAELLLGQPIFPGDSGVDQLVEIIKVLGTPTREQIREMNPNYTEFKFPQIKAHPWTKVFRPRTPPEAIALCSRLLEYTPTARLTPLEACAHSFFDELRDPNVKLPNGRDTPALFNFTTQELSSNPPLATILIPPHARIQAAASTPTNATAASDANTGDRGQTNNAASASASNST
SRSF protein kinase 3 (Homo sapiens), sequence (Q9UPE1 whole entry): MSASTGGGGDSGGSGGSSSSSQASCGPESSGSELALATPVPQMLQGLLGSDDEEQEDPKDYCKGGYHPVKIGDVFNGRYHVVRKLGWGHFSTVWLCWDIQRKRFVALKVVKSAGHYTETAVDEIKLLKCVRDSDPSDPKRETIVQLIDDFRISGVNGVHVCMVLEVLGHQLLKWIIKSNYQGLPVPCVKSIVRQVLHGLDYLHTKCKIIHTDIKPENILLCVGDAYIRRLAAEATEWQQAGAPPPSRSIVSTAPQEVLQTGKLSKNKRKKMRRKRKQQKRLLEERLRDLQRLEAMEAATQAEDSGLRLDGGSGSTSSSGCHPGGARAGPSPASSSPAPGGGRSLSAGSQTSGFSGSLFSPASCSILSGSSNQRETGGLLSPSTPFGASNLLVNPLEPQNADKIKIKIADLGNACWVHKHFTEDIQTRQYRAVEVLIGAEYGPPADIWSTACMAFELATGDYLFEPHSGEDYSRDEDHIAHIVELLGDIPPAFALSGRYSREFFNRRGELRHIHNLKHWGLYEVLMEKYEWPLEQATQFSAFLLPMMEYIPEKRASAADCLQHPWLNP

With `COc1c(C(N)=O)cc(-c2ccc(Cl)cc2)cc1-c1ccc(S(N)(=O)=O)cc1`, the inhibition was 2.65% in assay [1]; -1.29% in assay [2]; -0.59% in [3]; 0.4% in [4]; 1.94% in assay [5]; 3.46% in assay [6]. Moreover, the inhibition was 8.22% in assay [7]; 5.87% in assay [8]; 5.86% in assay [9]; 4.58% in assay [10]; 5.76% in assay [11]; 2.9% in [12]. In addition, the inhibition in assay [13] is 0.68%; in [14], 8.26%; in [15] it was 10.3%; in assay [16], 4.78%; in assay [17] it was 4.22%; in [18], 4.33%. The inhibition in assay [19] is 6.61%; in assay [20], 4.27%.
In the case of `Nc1ncnc2occ(-c3ccc(NC(=O)Nc4cc(C(F)(F)F)ccc4F)cc3)c12`, the inhibition in assay [1] is 17% and 5.38%; in [2], 5.43% and -2.68%; in assay [3] it was 37.4% and 21.6%; in [4] it was 60.9% and 51.1%; in [5], 78.3% and 77.3%; in assay [6], 4.06% and -9.27%. Also, the inhibition in assay [7] is 21.3% and 4.35%; in [8], 1.97% and -3.05%; in [9], 1.72% and -1.67%; in [10], 0.93% and 0.1%; in [11], 2.88% and -1.29%; in assay [12], 9.33% and 10.1%. The inhibition was 49.1% and 43.5% in assay [13]; 8.71% and -2.42% in assay [14]; 36.6% and 20.3% in [15]; 6.21% and 3.71% in assay [16]; 39% and 32.9% in [17]; 5.66% and 0.72% in assay [18]. The inhibition in assay [19] is 29.3% and 17.7%; in assay [20] it was 15% and 4.47%.
Consider `CS(=O)(=O)Nc1ccc(-c2cc(-c3ccccc3)cc(C(N)=O)c2N)cc1`, for which the inhibition in assay [1] is 3.26%; in [2] it was -3.53%; in [3], 2.26%; in [4] it was 0.57%; in assay [5], 2.28%; in [6], 0.94%. The inhibition was 1.19% in assay [7]; 4.56% in [8]; 2.91% in assay [9]; 2.82% in assay [10]; 2.24% in [11]; -1.51% in assay [12]. The inhibition was -0.01% in [13]; 1.19% in [14]; 0.84% in assay [15]; 1.8% in [16]; 0.17% in assay [17]; 1.96% in assay [18]. The inhibition in assay [19] was determined as 0.64%; in [20], 0.99%.
`COc1ccc(Nc2ncc(-c3ccccc3)o2)cc1OC`: the inhibition in assay [1] came to 33%; in assay [2], 8.4%; in assay [3] it was 28.6%; in [4] it was 3.61%; in [5] it was 22.6%; in assay [6] it was 2.69%. Besides, the inhibition in [7] is 8.77%; in assay [8], -0.07%; in [9] it was 1.54%; in assay [10] it was 1.12%; in assay [11], 1.29%; in [12] it was -1.82%. In addition, the inhibition in assay [13] is -2.17%; in assay [14], 4.31%; in assay [15], 5.01%; in assay [16] it was 1.96%; in [17] it was 4.99%; in [18], 0.77%. The inhibition was 2.02% in [19] and 4.1% in assay [20].
As for `COc1ccccc1-c1cc(/C=C2\C(=O)Nc3ncc(Br)cc32)cc(Br)c1O`, the inhibition in assay [1] was 8.88%; in assay [2] it was 0.74%; in assay [3], 7.53%; in assay [4], 0.6%; in assay [5] it was 10.9%; in [6] it was 3.44%. Besides, the inhibition is 8.54% in assay [7]; 3.26% in assay [8]; 4.68% in assay [9]; 4.03% in [10]; 2.3% in assay [11]; 0.86% in [12]. Also, the inhibition in [13] was -0.04%; in assay [14], 2.73%; in assay [15], 11.3%; in assay [16], 5.59%; in assay [17], 5.73%; in assay [18], 0.15%. The inhibition was determined as 9.18% in assay [19] and 2.49% in assay [20].
Turning to `CN(c1ccc(NC(=O)NCCN2CCOCC2)cc1)c1ccnc(Nc2ccc(CS(C)(=O)=O)cc2)n1`, the inhibition was determined as 5.02% in assay [1]; 2.62% in assay [2]; 5.06% in [3]; 6.23% in assay [4]; 31.9% in assay [5]; 1.5% in assay [6]. Besides, the inhibition in assay [7] was determined as 3.59%; in [8], 5.07%; in assay [9], 8.36%; in [10], 4.06%; in assay [11], 3.72%; in assay [12], 0.77%. In addition, the inhibition is 2.7% in [13]; 0.79% in [14]; 5.83% in [15]; 4.13% in assay [16]; 6.58% in assay [17]; 1.11% in [18]. The inhibition in assay [19] worked out at 3.21%; in assay [20], 0.47%.

In general, inhibition refers to the drop in the measured response relative to a control, in per cent.

Source of the values: ChEMBL document CHEMBL1961873, “Compounds: GSK PKIS; Assays: Nanosyn kinase panel” (2012).
